The first assay deals with PUM1 PUF domain R5-GRP (Homo sapiens, UniProt Q14671 828-1176, C1007G;Q1011P). The assay can be described thus: yeast three-hybrid, YBZ-1, SC-Leu-His + 0.5 mM 3-AT, 4 days. Conditions: tags: N-Gal4 AD-HA kept; label: inside an RPR1-promoter hybrid RNA with tandem MS2 sites; ssRNA. In outline: (§1)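 Matching RNA elements and Pumilio-1 PUF domain libraries, randomized at the three base-contacting residues of every repeat, were co-expressed from a centromeric plasmid in strain YBZ-1 (LexA–MS2 coat fusion, HIS3 reporter). The repeat regions were PCR-amplified and Illumina-sequenced from cells grown four days on SC-Leu (input) or SC-Leu-His + 0.5 mM 3-AT (selection). The interaction score is the log change in variant frequency from input to selection. It is computed in log2, with a pseudocount of 1 for absent variants.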
Sequence of PUM1 PUF domain R5-GRP (Q14671 828-1176 C1007G/Q1011P): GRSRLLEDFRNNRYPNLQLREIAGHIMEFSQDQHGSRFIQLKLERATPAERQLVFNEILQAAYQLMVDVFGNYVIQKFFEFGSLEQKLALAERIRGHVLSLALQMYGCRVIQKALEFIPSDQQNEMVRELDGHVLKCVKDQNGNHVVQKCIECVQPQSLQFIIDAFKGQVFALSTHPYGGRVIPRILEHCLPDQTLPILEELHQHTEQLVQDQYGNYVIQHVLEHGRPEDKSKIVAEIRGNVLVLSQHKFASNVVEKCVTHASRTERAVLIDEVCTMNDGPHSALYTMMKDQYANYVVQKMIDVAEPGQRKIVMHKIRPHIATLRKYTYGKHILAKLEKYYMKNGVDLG
Consider “GGCUAGAACUAGUGGAUCCCCCGGCGCCCGGCGGCUCGAGCCCGGGUAAGUGUUAAUAGUCUGCAUGCCGCCGGGCGCCAUGCCUGCAGGUCGACUCUAGAAAACAUG”, for which the binding signal was 0.43 log2 enrichment (interaction score).

“GGCUAGAACUAGUGGAUCCCCCGGCGCCCGGCGGCUCGAGCCCGGGUAAGUGUAAAUAGUCUGCAUGCCGCCGGGCGCCAUGCCUGCAGGUCGACUCUAGAAAACAUG”: the binding signal is 2.96 log2 enrichment (interaction score).

With “GGCUAGAACUAGUGGAUCCCCCGGCGCCCGGCGGCUCGAGCCCGGGUAAGUGUGAAUAGUCUGCAUGCCGCCGGGCGCCAUGCCUGCAGGUCGACUCUAGAAAACAUG”, the binding signal was 1.44 log2 enrichment (interaction score).

The target of a further assay is PUM1 PUF domain R5-ERG (Homo sapiens, UniProt Q14671 828-1176, C1007E;Q1011G). The assay is described as above. Conditions: tags: N-Gal4 AD-HA kept; label: inside an RPR1-promoter hybrid RNA with tandem MS2 sites; ssRNA. In outline: as §1
Sequence of PUM1 PUF domain R5-ERG (Q14671 828-1176 C1007E/Q1011G): as the sequence (Q14671 828-1176 C1007G/Q1011P) above, with G180E, P184G counted along it
On to “GGCUAGAACUAGUGGAUCCCCCGGCGCCCGGCGGCUCGAGCCCGGGUAAGUGUAAAUAGUCUGCAUGCCGCCGGGCGCCAUGCCUGCAGGUCGACUCUAGAAAACAUG”, for which the binding signal was 3.47 log2 enrichment (interaction score).

Take “GGCUAGAACUAGUGGAUCCCCCGGCGCCCGGCGGCUCGAGCCCGGGUAAGUGUGAAUAGUCUGCAUGCCGCCGGGCGCCAUGCCUGCAGGUCGACUCUAGAAAACAUG”: the binding signal is 1.54 log2 enrichment (interaction score).

Regarding “GGCUAGAACUAGUGGAUCCCCCGGCGCCCGGCGGCUCGAGCCCGGGUAAGUGUCAAUAGUCUGCAUGCCGCCGGGCGCCAUGCCUGCAGGUCGACUCUAGAAAACAUG”, the binding signal was 2.14 log2 enrichment (interaction score).

Source of the values: paper PMC8384837, “Expanding the binding specificity for RNA recognition by a PUF domain”.
